# Screening data as filed in PubChem BioAssay.
# VDR inhibitor: Inhibitors of the vitamin D receptor (VDR): qHTS; VDR-SRC2-3 peptide fluorescence polarization, 2 h; Vitamin D3 receptor (Homo sapiens), P11473; Potency, µM, for the others: max response, negative = inhibition, usual class: inhibitors; 400,000 compounds, 0.93% hits; further: on the % scale 0 is the no-effect control and ±100 the full control effect
#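 FP read-out; VDR + SRC2-3 coactivator peptide; 23 nl compound by pintool; 2 h RT incubation; reagents held at 4 deg C, protected from light.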
# Tb PFK inh: qHTS Assay to Find Inhibitors of T. brucei phosphofructokinase; ATP-dependent 6-phosphofructokinase (Trypanosoma brucei brucei), O15648; T. brucei PFK, ADP-Glo luminescence; Potency, µM (highest dose often 57.5 µM), inactives show at the highest dose activity, negative = inhibition, actives largely listed as inhibitors; 330,000 compounds, 0.17% hits;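 further: 0% = uninhibited 1x PFK enzyme wells and -100% = no-enzyme wells; nearly all actives have a fitted effect of over 60% in size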
#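 In TEA buffer at pH 8.0 with 5 mM MgCl2, enzyme (1.25 nM) converted F6P (0.5 mM) and ATP (0.1 mM) for 45 min at room temperature. ADP product was read by luciferase luminescence.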
# PLK1 PBD inh: qHTS for Inhibitors of PLK1-PDB (polo-like kinase 1 - polo-box domain): Primary Screen; 360,000 compounds, 2.8% hits; AID 720504, 2013; Potency, µM, for the others: max response, negative = inhibition, actives largely listed as inhibitors; Plk1 PBD binding of FITC phosphopeptide, fluorescence polarization; further: series mostly up to about 57 µM; on the % scale 0 is the no-effect control and ±100 the full control effect; nearly all actives have a fitted effect of over 65% in size
# Target sequence (P53350 whole entry, looked up, the tested form may be a part): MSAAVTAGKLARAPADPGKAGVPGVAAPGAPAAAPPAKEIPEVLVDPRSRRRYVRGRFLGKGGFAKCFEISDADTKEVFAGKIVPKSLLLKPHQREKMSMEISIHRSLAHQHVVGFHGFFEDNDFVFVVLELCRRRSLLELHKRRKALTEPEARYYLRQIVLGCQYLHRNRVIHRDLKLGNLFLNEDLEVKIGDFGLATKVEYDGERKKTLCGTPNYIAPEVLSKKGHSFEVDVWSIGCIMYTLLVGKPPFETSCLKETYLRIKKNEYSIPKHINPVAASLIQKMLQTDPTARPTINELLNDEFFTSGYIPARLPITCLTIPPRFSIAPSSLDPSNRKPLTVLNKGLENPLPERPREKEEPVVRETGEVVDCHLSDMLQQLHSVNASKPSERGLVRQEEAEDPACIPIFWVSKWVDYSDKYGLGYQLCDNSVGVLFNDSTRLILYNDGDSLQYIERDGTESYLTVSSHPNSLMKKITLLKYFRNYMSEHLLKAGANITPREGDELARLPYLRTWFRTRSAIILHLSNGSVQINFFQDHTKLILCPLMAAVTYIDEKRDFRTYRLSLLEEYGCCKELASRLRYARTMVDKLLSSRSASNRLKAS
# BRCA1 expr up: qHTS Assay to Identify Small Molecule Activators of BRCA1 Expression. MCF7-BRCA1-FFLuc reporter, luminescence, 48 h; response scale: scaled: vehicle 0%, 10 µM genistein 100%. Potency, µM (series often up to 46.1 µM), for the others: top-dose activation, hits mostly activators. 380,000 compounds, 1.1% hits; further: nearly all actives have a fitted effect of over 80% in size
#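 MCF7-BRCA1-FFLuc cells, 2000/well in phenol-red-free MEM, attached 2 h then treated 48 h at 37 C. Luciferase luminescence read 15 min after reagent; normalized to genistein maximum activation (10microM) and DMSO, concentration-response fitted.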
# The depositor's hits bear a star; ? = inconclusive; · = no result given. Only some compounds are listed: those with a hit (about 3.9% of all), similar ones and a draw of the others. The call rests on the fitted dose curve; in most records, active means well fitted curve in the direction sought with a large enough effect; inconclusive means small, poorly fitted or top-dose-only effect, or another doubt; inactive means no such curve, though single readings can be large; an effect the other way counts as inactive or inconclusive. Potency means the concentration at half of the fitted maximal effect.
SMILES,VDR inhibitor,Tb PFK inh,PLK1 PBD inh,BRCA1 expr up
CCOC(=O)C(Cc1ccc(NC(=O)/C(=C/c2ccc(OC(C)=O)cc2)NC(C)=O)cc1)N1C(=O)c2ccccc2C1=O (centres undefined),8%,-3%,27µM*,-11%
O=c1c2ccccc2sn1-c1ccc(Cl)cc1Cl,·,·,2.7µM*,16%
COc1cccc2cc(CC(=O)c3ccccc3)c(=O)oc12,4%,7%,-11%,10µM*
COc1cc(C(c2c(C)[nH][nH]c2=O)c2c(C)[nH][nH]c2=O)ccc1OCc1ccc([N+](=O)[O-])cc1,?,-20%,?,3.2µM*
O=C(O)C(c1ccccc1)N1C(=O)/C(=C/c2cccs2)SC1=S (centres undefined),-16%,4%,?,0%
COc1ccc(NC(=O)c2cccc(N3C(=O)C4C5C=CC(C6CC56)C4C3=O)c2)c(OC)c1 (centres undefined),-9%,1%,24µM*,6%
CC(=O)c1cnc(N(C)C)s1,6%,-2%,-10%,-3%
Cc1cc(N2C(=O)C(O)=C(C(=O)c3cc4ccccc4o3)C2c2ccc([N+](=O)[O-])cc2)no1 (centres undefined),-5%,-7%,38µM*,-21%
COc1ccc(Cl)cc1-c1ccc(C(=O)O)o1,112µM*,·,·,·
COc1cccc(OC)c1C(=O)NC(=S)Nc1cc(-c2nc3ccccc3[nH]2)ccc1Cl,-17%,-3%,9.5µM*,25%
COc1cccc(NC(=O)CSc2nc3ccc(NC(=O)c4ccco4)cc3s2)c1,15%,·,·,16%
O=C(NCCC(=O)N1CCc2ccccc21)c1ccco1,14%,-9%,-1%,8.9µM*
CCCN1CCN(CCCNC(=O)Cn2c(-c3cccs3)cc3cc(Cl)ccc32)CC1,11%,·,·,·
CCOCCCn1c(SCC(=O)Nc2ccccc2OC)nc2c(oc3ccccc32)c1=O,-9%,·,·,-29%
Fc1ccc(Nc2ncnc3onc(-c4ccc(Cl)cc4)c23)cc1Cl,1%,·,·,-36%
CC(C)C1(C)NC(c2ccc3c(c2)OCO3)=CC(c2ccccc2O)N1 (centres undefined),-11%,·,·,0%
COc1ccccc1/C=C/c1nc2ccccc2[nH]1,·,·,·,0%
O=c1[nH]c2cc([N+](=O)[O-])ccc2c2cc(Br)ccc12,·,·,-10%,-56%
CSc1nc(N(C)CCO)c2sc3nc(-c4ccco4)c4c(c3c2n1)CCC4,?,?,24µM*,-2%
N#C/C(=C\c1ccccc1C(F)(F)F)C(=O)Nc1ccccc1,?,5%,-8%,15%
COC(=O)COc1ccc(NC(=O)Cn2nc(-c3ccccc3)c3ccccc3c2=O)cc1,-28%,0%,27µM*,-2%
N#Cc1cccc(NC(=O)N2CC[C@@]3(CCCN(C(=O)c4ccco4)C3)C2)c1,-5%,·,·,·
CC1=C(C#N)C(C)C2=C(CC(C)(C)CC2=O)N1 (centres undefined),-4%,1%,30µM*,0%
CCOc1ccc(OCC)c(NC(=O)CCc2nc3cccnc3n2-c2ccccc2)c1,-10%,·,·,·
CCN(CC)c1ccc(NC(=O)C2CCCN(S(=O)(=O)c3ccc4c(c3)oc(=O)n4C)C2)c(C)c1 (centres undefined),-4%,·,·,8%
SMILES,VDR inhibitor,Tb PFK inh,PLK1 PBD inh,BRCA1 expr up
COc1ccc(C(=O)Nc2cc3c4c(c2)CC(=O)N4CCC3)c(OC)c1,-13%,1%,2%,4µM*
COc1cccc(C(=O)NC(=O)Nc2cc(C)on2)c1,5%,-2%,-2%,7.9µM*
COc1ccc(C(=S)N2CCOCC2)cc1OC(=O)c1cccc([N+](=O)[O-])c1,-6%,-1%,-11%,3%
Cc1c(C)c2ccc(OCC(=O)c3ccccc3)cc2oc1=O,29%,-4%,-18%,6.3µM*
COc1cc(-c2ccc(Nc3ccccc3C(=O)O)c(OC)c2)ccc1Nc1ccccc1C(=O)O,?,-16%,17µM*,-23%
CC(=O)Oc1ccc2nc(-c3cccs3)oc(=O)c2c1,1%,-1%,-12%,1%
CCN(CC)C(=S)SCC(=O)c1ccc(F)cc1,3%,3%,30µM*,3.2µM*
COc1ccc(CNCc2c(C(=O)O)c(C)n(Cc3ccccc3C)c2C)cc1OC,11%,·,·,·
CCc1ccccc1NS(=O)(=O)c1ccc2[nH]cc(C(=O)N(CC)Cc3ccccc3)c(=O)c2c1,11%,·,·,·
COc1cc(OC)c(NC(=O)CCn2cccn2)cc1Cl,5%,·,·,·
CC1CCN(c2nc3ccccc3nc2C(C#N)C(=O)NC2CCCCC2)CC1 (centres undefined),·,0%,·,·
COc1ccccc1C(=O)NCC(=O)Nc1ccc2c(c1)OCO2,-24%,0%,1%,0%
Cc1cccc(N(CC(=O)NCCSCc2ccccc2)S(=O)(=O)c2ccccc2)c1C,-17%,·,·,-25%
CCn1c(=O)n(-c2ccc(F)c(Cl)c2)c(=O)c2c3c(sc21)CN(C(C)=O)CC3,-3%,·,·,0%
Cc1cccc(Nc2ncnc3c2cnn3Cc2ccccc2)c1,-12%,1%,24µM*,-9%
CC[C@@H](C)[C@H](NC(=O)OCc1ccccc1)c1nnc([C@@H](NC(=O)OCc2ccccc2)[C@@H](C)CC)o1,9%,-7%,2%,1%
O=C(Nc1ccc(Cl)cc1)Nc1ccccc1CC[N+](=O)[O-],?,-8%,3.4µM*,-30%
COc1cc(NC(=O)[C@H]2O[C@@H](n3ccc(N)nc3=O)[C@H](O)[C@@H]2O)cc(OC)c1OC,·,·,3%,21%
O=C(O)C(O)c1ccccc1 (centres undefined),-17%,-1%,-17%,11%
O=C(c1ccc2c(c1)OCO2)N1CCN(c2ccccn2)CC1,?,0%,21µM*,12%
Cc1ccc(SCc2nc(-c3ccncc3)no2)cc1,-19%,16%,3µM*,62%
COc1ccccc1CCNC(=O)c1ccc(Br)s1,-1%,1%,-9%,8.9µM*
CC(C)(C)c1ccc(OCCn2c(CCNC(=O)C3CCCCC3)nc3ccccc32)cc1,?,·,·,-50%
OCCNc1c2ccccc2nc2c(F)c(F)c(F)c(F)c12,-12%,3%,-9%,-57%
CCCc1cc(=O)[nH]c(SCC(=O)c2c(N)n(C3CC3)c(=O)[nH]c2=O)n1,11%,-2%,-8%,-54%
SMILES,VDR inhibitor,Tb PFK inh,PLK1 PBD inh,BRCA1 expr up
O=C(Nc1ccc(Cl)cn1)c1cnn2c1NC(=C1CC1)C=C2C(F)F,·,·,·,12%
CCc1cc(C(=O)NNC(=S)Nc2ccccc2C)cs1,-1%,-6%,-9%,10µM*
Cc1nc2ccccc2c(=O)n1/N=C/c1ccc(O)c(O)c1O,-5%,-12%,11µM*,-33%
CCOC(=O)c1nnc2c(Br)c(-c3ccccc3)nn2c1C,?,-2%,30µM*,21%
COc1cccc(NS(=O)(=O)c2cc3c(cc2C)NC(=O)CO3)c1,9%,3%,0%,-4%
COc1cc(C(=O)Oc2ccc(Br)cc2C(=S)N2CCOCC2)cc(OC)c1OC,?,-2%,17µM*,-15%
